Sampled rows, rich in hits. Any-hit rate of the full collection: about 10%.
Lamin A splicing = changes lamin A minigene splicing in HeLa cells; HeLa LMNA splicing GFP/RFP minigene ratio, 48 h; Potency, µM (highest dose often 46.1 µM), most hits filed as inhibitors; 200,000 compounds, 0.01% hits; AID 1487; active = well fitted inhibition curve with a large enough effect in the signal ratio, with a control signal flat, not every such curve was filed as active; inconclusive = small, poorly fitted or top-dose-only effect, or effect the other way, or a change in a side signal; the % refers to the signal ratio
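S3 HeLa stable clones carrying a lamin A-EGFP splicing minigene plus DsRed2 were seeded at 600 cells/well in Opti-MEM with 2% FBS, pin-dosed and incubated 48 h at 37°C. Acumen cytometry (488 nm) gave the GFP/RFP total-intensity ratio.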
ALDH1A1 inh = inhibitors of human aldehyde dehydrogenase 1A1. Purified ALDH1A1, NADH fluorescence, propionaldehyde substrate. Potency, µM (highest dose often 75.3 µM), most hits filed as inhibitors. 220,000 compounds, 7.3% hits. AID 1030
Target sequence (P00352 whole entry, looked up): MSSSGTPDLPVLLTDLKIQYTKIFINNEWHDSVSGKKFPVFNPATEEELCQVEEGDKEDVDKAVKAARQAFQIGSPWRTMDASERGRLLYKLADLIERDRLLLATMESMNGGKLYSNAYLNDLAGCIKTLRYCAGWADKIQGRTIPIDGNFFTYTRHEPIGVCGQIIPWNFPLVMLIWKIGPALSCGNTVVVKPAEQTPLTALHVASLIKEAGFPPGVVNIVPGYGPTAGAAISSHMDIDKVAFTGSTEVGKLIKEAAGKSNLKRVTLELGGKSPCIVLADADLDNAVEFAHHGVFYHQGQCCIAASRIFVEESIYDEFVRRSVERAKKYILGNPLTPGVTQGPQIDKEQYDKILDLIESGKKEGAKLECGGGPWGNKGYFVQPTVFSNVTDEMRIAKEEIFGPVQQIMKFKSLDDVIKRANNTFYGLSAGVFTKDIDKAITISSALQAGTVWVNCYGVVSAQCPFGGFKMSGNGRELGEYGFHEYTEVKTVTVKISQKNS
PNC assembly inh = blocks assembly of the perinucleolar compartment. PC3M PTB-GFP, PNC prevalence imaging, 16 h; hits give low values. activity change (PNC), negative = inhibition, % at 10 µM. 140,000 compounds, 3.1% hits;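 active = readout at or below -70, meaning at least 70% loss of cells showing the perinucleolar compartment, a nuclear body marking cancer cells; inconclusive = readout between -30 and a set limit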
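Compounds are pinned in duplicate onto adhered PC3M cells stably expressing GFP-tagged PTB and incubated 16 h at 37 C. Cells are then fixed, nuclei stained with Hoechst, and PNC-positive cells counted.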
KinaseGlo FLuc = blocks Kinase-Glo luciferase, a counter-screen artifact; AID 1379; Q27757; Potency, µM (doses to about 38.3 µM), most hits filed as inhibitors; 200,000 compounds, 0.28% hits; Kinase-Glo luciferase, ATP luminescence, 8 min; active = well fitted inhibition curve with a large enough effect; inconclusive = small, poorly fitted or top-dose-only effect; note: nearly all actives have a fitted effect of over 60% in size
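Substrate mix (final 50 mM imidazole pH 7.2, 50 mM KCl, 7 mM MgCl2, 10 uM ATP, 0.01% Tween 20, 0.05% BSA) plus pin-tool compound, then Kinase-Glo detection mix; 8 min ambient, luminescence read.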
HPGD block = blocks human HPGD enzyme activity; Potency, µM, hits mostly inhibitors; 150,000 compounds, 4.3% hits; purified HPGD, NADH fluorescence kinetic, PGE2 substrate
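NADH formation kinetics: reaction with 30 uM PGE2 and 1 mM NAD+ (final), 20 nM enzyme, Tris-HCl pH 8 with Tween 20, after 15 min compound preincubation at room temperature. Fluorescence change, last versus first of five reads.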
Hits are given with their value; . = inactive; ? = inconclusive; / = no result shown; [ ] = dose if it differs, or a comment. Unless noted, calls come from the whole dose curve; as a rule, active = well fitted inhibition curve with a large enough effect (not every such curve was filed as active); inconclusive = small, poorly fitted or top-dose-only effect, or another doubt; inactive = no such curve, though single readings can be large or run the other way.

SMILES	Lamin A splicing	ALDH1A1 inh	PNC assembly inh	KinaseGlo FLuc	HPGD block
O=C(c1ccccc1)C1C(=O)c2ccccc2C1=O	.	.	.	.	.
CC(=O)N1CCC2(CC1)C(C#N)=C(N)Oc1n[nH]c(CSc3ccc(C)cc3)c12	.	10µM	?	.	.
Cc1ccc(NC(=O)CN2C(=O)N/C(=C/c3ccc(C)s3)C2=O)cc1	.	.	.	.	.
CN(C)C(=O)c1ccc(-c2ccc3ncnc(N(C)C)c3c2)cc1	?	.	/	/	/
CCOC(=O)C1CCCN(CC(=O)Nc2cc(C)cc(C)c2)C1 (stereo not drawn)	.[9.22 µM]	.	/	.	/
COc1ccccc1OCC(=O)Nc1ccc(S(=O)(=O)N2CCCCCC2)cc1	?	.	.	.	?
COC(=O)c1c(-c2cccs2)csc1NC(=O)c1cccnc1	?	?	-100	.	?
COc1ccc(-c2nc(-c3ccccc3)oc2NC(C)C)cc1	/	.	/	.	.
COc1ccccc1-n1c(SCC(=O)NC2CCCC2)nc2cccnc21	.	.	.	.	14µM
CC1(C)Cc2nc3nc(SCC(=O)NCCc4ccccc4)n(-c4ccccc4)c(=O)c3cc2CO1	.	2.5µM	.	.	.
COC(=O)c1ccc(N2C(=O)CC(N3CCN(C(=O)c4ccco4)CC3)C2=O)cc1 (stereo not drawn)	.	13µM	.	.	.
COc1ccc(-c2nc3c4ccccc4n(CC(=O)N4CCN(c5ccc(F)cc5)CC4)c(=O)n3n2)cc1	.	/	/	/	/
Cc1c(Cl)sn(-c2ccc(Cl)cc2)c1=O	/	1.8µM	/	.	/
Cc1cc(SCC(=O)N2CCCC2)nc2ccccc12	?	.	.	.	12.6µM
COCc1cc(C)nc2sc(C(=O)OC)c(N)c12	.	.	.	.	.
Cc1nn(C)cc1CNC(=O)/C=C/c1cnn(C)c1	.	.	-109	.	.
CC1(C)Cc2c(C#N)c(N)sc(=S)c2CO1	.	11µM	.	.	.
O=C(NC1CCCCC1)c1ccc(NS(=O)(=O)c2cccc3cccnc23)cc1	/	7.94µM	/	.	/
O=C(NC(NC(=S)Nc1c(Cl)cccc1Cl)C(Cl)(Cl)Cl)c1cccc([N+](=O)[O-])c1 (stereo not drawn)	?	18µM	?	.	.
CCOC(=O)c1c(-c2cccc([N+](=O)[O-])c2)csc1NC(=O)CCCOc1ccccc1OC	.	28.2µM	.	.	?
CCC(Sc1nc2nccnc2c(=O)n1Cc1ccc(F)cc1)C(=O)NC1CCCCC1 (stereo not drawn)	.	/	/	/	/
N#CCCCN1C(=O)C(=C(C#N)C#N)c2ccccc21	.	0.79µM	/	.	/
CCn1cnc2sc(C(=O)Oc3ccc(Br)cc3)c(C)c2c1=O	/	.	/	.	/
CCOC(=O)c1c(NC(=O)c2ccccc2N(C)S(=O)(=O)c2ccccc2)sc2c1CCCC2	?	?	.	.	?
O=C(O)CN(CCN(CC(=O)O)CC(=O)O)CCN(CC(=O)O)CC(=O)O	?	.	/	.	.
SMILES	Lamin A splicing	ALDH1A1 inh	PNC assembly inh	KinaseGlo FLuc	HPGD block
Clc1ccc(C[n+]2csc3ccccc32)cc1	.	2.8µM	.	.	16µM
O=C1c2ccccc2C(Nc2ccc(S(=O)(=O)N3CCCCC3)cc2)N1c1ccccn1 (stereo not drawn)	.	5µM	.	.	.
Cn1c(-c2ccc3c(c2)OCO3)cnc1NCc1cccc(O)c1	.	13µM	/	.	/
CCC1=C(OC(=O)N(CC)CC)N2C(=O)OC(=NCCOC)[C@]2(C)[C@H]2C1=CC[C@H]1C(=O)N(CC)C(=O)[C@H]12	/	.	/	.	.
COC(=O)[C@@H]1C[C@@]1(C)[C@@H](NC(=O)OCc1ccccc1)c1ccccc1	/	?	/	.	.
CCN(CC)c1ccc(/C=N/N2CCN(Cc3ccccc3)CC2)c(O)c1	?	?	.	.	.
CCOc1cc(/C=C2\C(=O)N(Cc3ccco3)C(C)=C2C(=O)OC)ccc1O	?	16µM	/	.	/
Cc1cc(C)cc(N=Cc2ccc([N+](=O)[O-])s2)c1	?	?	.	.	.
C[C@H]1[C@H](C)CC[C@]2(C(=O)O)CC[C@]3(C)C(=CCC4[C@@]5(C)C[C@@H](O)[C@H](O)[C@@](C)(CO)[C@@H]5CC[C@]43C)[C@H]12 (stereo partly drawn)	/	.	/	.	.
COc1ccc(Nc2nc(N/N=C/c3ccc(N(C)C)cc3)nc(C)c2[N+](=O)[O-])cc1	.	7.9µM	.	.	.
Clc1ccccc1-c1ccc(/C=N/n2cnnc2)o1	.	.	.	.	.
Cc1ccc(NC(=O)c2ccc(N3CCOCC3)c([N+](=O)[O-])c2)cc1S(=O)(=O)N1CCOCC1	?	?	.	.	.
S=C(c1ccc(-c2ccccc2Cl)o1)N1CCCCC1	?	?	.	.	28µM
N#C/C(=C(/O)c1ccc([N+](=O)[O-])cc1)c1nnc2n1CCCCC2	.	?	/	.	/
Cc1ccccc1C(=O)N1CCN(c2ccc(NC(=S)NC(=O)c3cccs3)cc2)CC1	/	.	/	.	/
S=C1NC(c2ccccc2)N2C(=S)NC(c3ccccc3)N12 (stereo not drawn)	.	12.6µM	?	.	25.1µM
COc1cccc(CN2CCNC(=O)C2CC(=O)O)c1OC (stereo not drawn)	.	?	?	.	.
COC(=O)c1cccc(S(=O)(=O)N2CCC(NC(=O)Nc3cccc(F)c3)CC2)c1	.	.	-98.2	/	/
Cn1c(SCc2ccccc2Cl)nc2c([nH]c3ccccc32)c1=O	.	/	/	/	/
CC(C)c1[nH]nc2c1C(C1C=CCCC1)C(C#N)=C(N)O2 (stereo not drawn)	?	14µM	/	/	/
COc1ccc(-n2c(=O)c(-c3ccc(Cl)cc3)nc3cnc(N(C)C)nc32)cc1	.	?	/	/	/
NC(=O)COc1ncn(-c2ccccc2)n1	.	.	-112	.	.
Cc1cc2nc(-c3ccc(SCC(=O)N4CCOCC4)nc3)[nH]c2cc1C	.	?	-89	?	?
Cc1ccc(S(=O)(=O)NC(CC(=O)NCc2ccco2)c2ccco2)cc1 (stereo not drawn)	.	25.1µM	.	.	.
c1cncc(CNc2cc(-c3ccoc3)ncn2)c1	.	?	/	/	/
SMILES	Lamin A splicing	ALDH1A1 inh	PNC assembly inh	KinaseGlo FLuc	HPGD block
O=C(O)c1cc(=O)[nH]c(=O)[nH]1	?	?	/	/	.
CC(=O)N1N=C(c2ccc(C)o2)CC1c1cccc(F)c1 (stereo not drawn)	.	14µM	/	.	/
CCOc1ccc(/C=C2\SC(=S)N(C)C2=O)cc1OC	/	.	/	/	/
CCCCCC(=O)Cc1cc(O)cc(O)c1C(=O)Oc1cc(CC(=O)CCCCC)c(C(=O)O)c(OC)c1	?	.	/	.	.
Cc1cccc(OCCNc2nc3c(c(=O)n(C)c(=O)n3C)n2C)c1	.	.	-96.6	.	.
COc1ccccc1CNC(=O)CCC1N=C2c3ccccc3N=C(SCC(=O)NCCc3ccc(OC)c(OC)c3)N2C1=O (stereo not drawn)	.	/	/	/	/
Cc1cccc(NC(=S)NNC(=O)c2csc3c2CCC(C)C3)c1 (stereo not drawn)	?	22.4µM	.	.	.

Compound activity from PubChem BioAssay.
